This passage reports growth results from PubChem BioAssay (NCI).

Molecules are shown by their SMILES. About 83,000 compounds went through this panel and 20% of them were active in at least one assay; those are over-represented in the sample as a whole.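 For each line, cells grew in 96-well plates with the test compound present at a single concentration for 48 hours.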 The source made the active and inactive calls. How the source made its calls: active means growth percent below 10; inactive means the rest.

The assay relates to UO-31 renal. The experiment in a line: NCI-60 one-dose screen, 48 h (100 = growth as untreated, 0 = no growth, -100 = all killed). As to conditions: 10 µM unless noted.
`CCCCSc1nc(Nc2ccc(S(N)(=O)=O)cc2)c(C#N)c(-c2ccc(Cl)cc2)n1`: the growth was 14.6% (inactive). In the case of `COc1cc(-c2cc(-c3cccc(OCC(=O)O)c3)[nH]c(=O)c2C#N)cc(OC)c1OC`, the growth is 81.8% (inactive). The same measure for `COc1cc(-c2ccc(/C=N/NC(=O)c3[nH]c4ccc(Br)cc4c3-c3ccccc3)o2)cc(OC)c1OC`: 102% (inactive); for `COc1ccc(C2=NN(c3ccccc3)C(c3ccc(OCc4ccccc4)c(OC)c3)C2)cc1OC` (stereo not drawn): 86.8% (inactive); for `CC(C)(C)OC(=O)/C=C/c1cccc2c1C(=O)NC(C)(c1cc3cc(Cl)ccc3oc1=O)N2` (stereo not drawn): 20.8% (inactive). The same measure for `O=C(Nc1ccccc1)N1CCN(c2cc(-c3cn(-c4ccccc4)nc3-c3cccc(O)c3)ccn2)CC1`: 55.1% (inactive). Turning to `COc1ccc(NC(=O)Cn2c3c(sc2=O)[C@H]2[C@@H](O)[C@@H](O)[C@H](O)[C@@H]2CS3)cc1`, the growth is 90.2% (inactive). Turning to `N#Cc1c(-c2ccccc2Cl)cc(-c2c[nH]c3ccccc23)[nH]c1=O`, the growth is 58.7% (inactive). For the compound `CNC(=O)c1cccc(NC(=O)c2ccc3c(c2)nnn3/C(C#N)=C/c2ccccn2)c1`, the growth is -7.22% (active). The same measure for `COc1c(F)ccc(C(=O)Nc2ccc3nc(NC(=O)C4CCCN(S(=O)(=O)c5ccc(C#N)cc5)C4)sc3c2)c1F` (stereo not drawn): 68.8% (inactive); for `O=C(Cn1c2c(sc1=O)[C@H]1[C@@H](O)[C@@H](O)[C@H](O)[C@@H]1CS2)N1CCOCC1`: 91.1% (inactive); for `Nc1nc(-c2ccccc2)c(N=Nc2ccc([N+](=O)[O-])cc2Cl)s1`: 94.9% (inactive).

`C=Cn1cc(C(=O)O)c(=O)c2cc(F)c(N3CCN(c4nccc(-c5nccs5)n4)CC3)cc21`: the growth is -61.5% (active). For the compound `C/C(=N\N=C1/C(=O)Nc2ccc(Cl)cc21)c1ccc2c(c1)Nc1ccccc1S2`, the growth was 18.2% (inactive). `CC1=C(C(=O)c2ccccc2)C(c2cccc3ccccc23)n2c(nc3ccccc32)N1` (stereo not drawn): the growth was 81.8% (inactive). Turning to `C#C[C@]1(O)CC[C@H]2[C@@H]3CC=C4c5sc(-c6ccc(O)c(O)c6)nc5CC[C@]4(C)[C@H]3CC[C@@]21C`, the growth is -93.8% (active). In the case of `O=c1[nH]c(=O)c2c(-c3cc4ccccc4oc3=O)ccnc2[nH]1` it was 71.6% (inactive); in that of `CC1(C)CC[C@]2(C(=O)O)CC[C@]3(C)C(=CCC4[C@@]5(C)C[C@@H](O)[C@@H]6OC(c7ccccc7Br)OC[C@@]6(C)C5CC[C@]43C)C2C1` (stereo partly drawn), 15.5% (inactive). With `COc1cc(-c2nc3ccc(C)cc3[nH]2)ccc1OCc1nnc(-c2ccc(Br)cc2)o1`, the growth was 43% (inactive).

For the compound `Clc1cccc(N/N=C/c2c[nH]c3ccc(Br)cc23)n1`, the growth was 7.66% (active). In the case of `Cn1cc(-c2cc3nc(-c4cn(C)c5ncccc45)cc(N)n3n2)c2cc(Cl)ccc21`, the growth was -87.5% (active).

Turning to `Cn1cc(-c2nnc(N)nc2-c2c[nH]c3ccccc23)c2cccnc21`, the growth is 48% (inactive). In the case of `Cc1ccc([C@H]2C(C(=O)c3ccc(Cl)cc3)C3(N[C@@H]2c2ccccc2)C(=O)Nc2ccccc23)cc1` (stereo partly drawn) it was 17.7% (inactive); in that of `O=C(Cn1nc(-c2ccccc2)ccc1=O)N/N=C/c1ccc(N2CCOCC2)cc1`, 75.8% (inactive); in that of `COc1cc2c(c(OC)c1OC)C(=O)CC(c1cccc(NC(=O)c3cccc([N+](=O)[O-])c3)c1)O2` (stereo not drawn), 16.1% (inactive). On to `COc1ccc2[nH]cc(-c3nnc(N)nc3-c3c[nH]c4ncc(Br)cc34)c2c1`, for which the growth is 65.9% (inactive). For the compound `CC(C)c1ccc2c(N)c(C(=O)Nc3ccc(C(F)(F)F)cn3)sc2n1`, the growth was 62% (inactive).

As for `C=C1CC[C@@H]2[C@]3(C)COC(c4ccco4)O[C@@H]3CC[C@@]2(C)[C@@H]1C/C=C1/C(=O)OCC1OC(C)=O` (stereo partly drawn), the growth is 35.4% (inactive).

On to `CCN(CC)c1ccc(/C=N/Nc2nc(-c3ccc(Br)cc3)cs2)c(O)c1`, for which the growth is 65.4% (inactive). In the case of `N=C1N=C(SCc2nc3ccccc3[nH]2)NC(=O)/C1=C/c1ccc(Cl)cc1` it was 70.5% (inactive); in that of `COc1ccc(-c2c(Nn3cnnn3)no[n+]2[O-])cc1`, 20.8% (inactive); in that of `CN(C)c1nc(NCCNS(=O)(=O)c2ccc(C(=O)/C=C/c3ccc(F)cc3)cc2)nc(Nc2ccc(F)cc2)n1`, -49.1% (active). In the case of `N/C(=N\c1nc2ccccc2s1)NC(=O)Nc1ccc(Cl)cc1Cl` it was -93% (active).
